Results taken from ChEMBL document CHEMBL3988442, “University of Dundee, Small-Polar-MMV Screening Library” (2021).
Screen size: about 48,000 compounds; about 13,000 (27%) showed an effect of 50% or more. This is one part of the list.

tested on: Wolbachia pipientis; experiment: Anti-Wolbachia Cell-Based Screen; type: functional; set-up: scale not given: in the data most compounds retested in dose-response had high values; settings: 5 µM

Point of comparison: Cc1cnccc1-c1cnn(CCNC(=O)c2cccnc2)c1C1CC1.Cl, “Percent Effect” value 156.9%. Against it:
- Cc1cc(C)n(C(=O)c2cn(C)nc2S(=O)(=O)N2CCSCC2)n1 — lower, -0.316%
- Cc1c[nH]c(CN2CCCCC2CCn2cccn2)c(C)c1=O (stereo not drawn) — lower, 21.06%
- CCCn1ncc(CN2CCCCC2CCCOC)c1C (stereo not drawn) — lower, -0.2831%
- Cc1nccn1CCC1CCCCN1Cc1ccc(O)cc1Cl (stereo not drawn) — lower, -13.87%
- COc1cc2c(cc1CN1CCCCC1CN1CCOCC1)CCC2 (stereo not drawn) — lower, 26.24%
- Cc1cnn(CC2CCCN2Cc2cc(=O)n3cc(C)ccc3n2)c1 (stereo not drawn) — lower, 11.19%
- Cc1ccc2nc(CN3CCCCC3CCN3CCOCC3)cn2c1 (stereo not drawn) — lower, 98.48%
- COc1c(C)cnc(CN2CCCCC2CCN2CCOCC2)c1C (stereo not drawn) — lower, 0.5923%
- COCCCC1CCCCN1Cc1cn2cc(C)ccc2n1 (stereo not drawn) — lower, 95.19%
- Cc1ccc2nc(CN3CCCCC3CCn3cccn3)cn2c1 (stereo not drawn) — lower, 89.18%
- Cc1oc(-c2ccoc2)nc1CN1CCCCC1CCn1cccn1 (stereo not drawn) — lower, 3.711%
- COCCCC1CCCCN1Cc1cnn(C)c1C1CC1 (stereo not drawn) — lower, 18.85%
- Cc1ccc(O)c(CN2CCCCC2CCN2CCOCC2)c1 (stereo not drawn) — lower, 102.9%
- CC(C)(C)CN(CCC#N)C(=O)Nc1cccc(N2CCNC2=O)c1 — lower, 7.726%
- O=C(c1ccccc1F)N(CCCO)S(=O)(=O)c1cccs1 — lower, 2.629%
- O=C(NCCNc1ncccn1)N(Cc1ccc(F)cc1F)C1CC1 — lower, -5.455%
- O=C(CN1CCCC1c1nc(-c2ccccc2)no1)N1CCOCC1 (stereo not drawn) — lower, 6.777%
- N#Cc1ccccc1OCCN1CCCCC1C(=O)N1CCOCC1 (stereo not drawn) — lower, 9.052%
- Cc1ccc2nc(CN3CCCCC3C(=O)N3CCOCC3)cn2c1 (stereo not drawn) — lower, 89.82%
- Cc1nc(CN2CCCN(C(=O)C(C)OCC3CC3)CC2)cs1 (stereo not drawn) — lower, 0.6409%
- COc1ccc(S(=O)(=O)NC(=O)c2c(C)noc2C(C)C)cc1C — lower, -2.008%
- CCc1nc(N2CCCC(CCOC)(C(=O)O)C2)ncc1C (stereo not drawn) — lower, 2.702%
- CC(C)S(=O)(=O)CCN1CCN(C(C#N)c2ccccc2)CC1 (stereo not drawn) — lower, 88.63%
- CCCS(=O)(=O)CCN1CCN(c2cc(F)ccc2F)CC1 — lower, -4.475%
- CC(c1ccc(Cl)cc1)N1CCN(CCCS(N)(=O)=O)CC1 (stereo not drawn) — lower, 8.4%
- CCS(=O)(=O)CCN1CCN(C(C)c2cccnc2)CC1 (stereo not drawn) — lower, 4.9%
- CC(c1ccc(Cl)cc1)N1CCN(CCS(N)(=O)=O)CC1 (stereo not drawn) — lower, -4.709%
- CCCS(=O)(=O)CCN1CCN(C(C#N)c2ccccc2)CC1 (stereo not drawn) — lower, 125.8%
- CS(=O)(=O)N1C[C@H](C(=O)Nc2cnccn2)C[C@H]2OCC[C@H]21 — lower, -3.249%
- CS(=O)(=O)N1CCc2[nH]cnc2C12CCN(C1CCOCC1)CC2 — lower, 0.6109%
- CS(=O)(=O)N1CC2(CCN(C3CCCCC3)CC2)Cc2ccccc21 — lower, 114.5%
- CS(=O)(=O)N1CC2(CCN(C3CCCCC3)C2)Cc2ccccc21 (stereo not drawn) — lower, 120%
- O=C1N(Cc2ccc(F)c(F)c2)CCCC12CCN(C1CCCCC1)C2 (stereo not drawn) — lower, -2.682%
- Cc1cccc(N2CCC(N3CCC4(CCCNC4=O)C3)CC2)c1C (stereo not drawn) — lower, 11.3%
- CN(C)C(=O)N1CC2(CCN(S(C)(=O)=O)CC2)c2ccccc21 — lower, 1.836%
- CC(C)CCN1CCc2[nH]nc(C(=O)N3CCCC3C)c2C1.O=C(O)C(F)(F)F (stereo not drawn) — lower, -10.1%
- CS(=O)(=O)N1CC[C@@H]2[C@@H](CCC(=O)N2CCC2=CCCCC2)C1 — lower, -15.08%
- CN(Cc1cnn(C)c1)Cc1nc(CCc2ccccc2)no1 — lower, 8.219%
- Cc1cnccc1-c1cnn(CCNC(=O)c2ccccn2)c1C1CC1.Cl — higher, 221.9%
- CCNc1ncc(C(=O)NCCNc2ccncc2C)cn1 — lower, 11.05%
- CCOC(=O)NC(CNC(=O)c1ccccn1)CC(C)C (stereo not drawn) — lower, -0.8901%
- CC(C)(C)C(=O)NCCC(=O)NS(=O)(=O)c1cccnc1 — lower, 1.555%
- Cc1ccccc1C1CCN(C(=O)CCNC(=O)C(C)(C)C)C1 (stereo not drawn) — lower, -3.334%
- Cc1cnn(C(C)C2CC2)c1NC(=O)c1ccncc1 (stereo not drawn) — lower, -0.2997%
- O=C(NCCSC1CCCC1)c1cnccn1 — lower, 5.351%
- Cc1cnccc1-c1cnn(CCNC(=O)c2ccncc2)c1C1CC1.Cl — higher, 189.5%
- Cc1ccc(CN(C(=O)NCCNC(=O)c2cccnc2)C(C)C)o1 — lower, -0.6443%
- Cc1cnccc1-c1cnn(CCNC(=O)C(C)(C)C)c1C1CC1.Cl — lower, 128.5%
- CC(Cn1cccn1)NCc1csc(-c2ccc(F)cc2)n1 (stereo not drawn) — lower, 3.098%
- CCCSCC(=O)Nc1ncn(CC(=O)N2CCCCCC2)n1 — lower, -27.1%
- COC(=O)c1cccc(CN(C)Cc2ncnn2C)c1C#N — lower, -234%
- O=C(Nc1cnn(-c2ccccc2Cl)c1)N[C@@H]1C=C[C@H](CO)C1 — lower, -14.17%
- O=C(NCC1CC1)Nc1cnc2ccc(F)cc2c1O — lower, 100.3%
- COc1ccc2c(O)c(NC(=O)NCC3CC3)cnc2c1 — lower, -18.39%
- O=C(Cn1cnnn1)Nc1ccc(F)cc1OCC1CC1 — lower, 11.02%
- CNc1nc(CNC(=O)Nc2cccc(COCCOC(C)C)c2)cs1 — lower, -6.236%
- CS(=O)(=O)N1CCCC12CCCN(c1nccs1)C2 (stereo not drawn) — lower, 4.667%
- CCc1ccc(S(=O)(=O)N2CCC3(CC(C(=O)NC)=NO3)C2)cc1 (stereo not drawn) — lower, 16.22%
- CC(C)c1ccc(S(=O)(=O)N2CCCC3(CCCN3S(C)(=O)=O)C2)cc1 (stereo not drawn) — lower, 108.3%
- CCc1ccc(S(=O)(=O)N2CCCC3(CCCN3S(C)(=O)=O)C2)cc1 (stereo not drawn) — lower, 114.6%
- CC(C)CC(c1nc(-c2cnn(C)c2)no1)N1CCCCC1=O (stereo not drawn) — lower, 17.74%
- CC(=O)c1ccc(OCC(C)O)cc1O (stereo not drawn) — lower, 100.7%
- CCOC(=O)COc1cccc(NC(=O)C2COCCO2)c1 (stereo not drawn) — lower, -0.4507%
- CCOC(=O)COc1ccc(C(C)=O)c(O)c1 — lower, 95.41%
- Cc1ccc(OCC(C)NS(C)(=O)=O)cc1C (stereo not drawn) — lower, 1.577%
- CC(=O)c1ccc(Cl)c(Cl)c1OCC(=O)NC(N)=O — lower, 29.22%
- Cc1ccccc1NC(=O)CNC(C)COc1ccccc1 (stereo not drawn) — lower, -5.07%
